For part of these data: Potency and affinity values are given separately.
Tests used:
Set-up in all cases: scale not given: direction of the effect not stated beside the values
[1] = target: Protein translocase subunit SecA (Escherichia coli (strain K12)) (UniProt P10408); experiment: Assay to Identify E. coli SecA ATPase Inhibitors; assay type: functional; conditions: 30 µM
[2] = target: T1, Ubiquitin-activating enzyme e1, putative (Leishmania donovani (strain BPK282A1)) (UniProt E9BSI1); experiment: Leishmania donovani Ubiquitin Activating Enzyme (LdE1); assay type: functional; conditions: 30 µM
T1 sequence (whole entry): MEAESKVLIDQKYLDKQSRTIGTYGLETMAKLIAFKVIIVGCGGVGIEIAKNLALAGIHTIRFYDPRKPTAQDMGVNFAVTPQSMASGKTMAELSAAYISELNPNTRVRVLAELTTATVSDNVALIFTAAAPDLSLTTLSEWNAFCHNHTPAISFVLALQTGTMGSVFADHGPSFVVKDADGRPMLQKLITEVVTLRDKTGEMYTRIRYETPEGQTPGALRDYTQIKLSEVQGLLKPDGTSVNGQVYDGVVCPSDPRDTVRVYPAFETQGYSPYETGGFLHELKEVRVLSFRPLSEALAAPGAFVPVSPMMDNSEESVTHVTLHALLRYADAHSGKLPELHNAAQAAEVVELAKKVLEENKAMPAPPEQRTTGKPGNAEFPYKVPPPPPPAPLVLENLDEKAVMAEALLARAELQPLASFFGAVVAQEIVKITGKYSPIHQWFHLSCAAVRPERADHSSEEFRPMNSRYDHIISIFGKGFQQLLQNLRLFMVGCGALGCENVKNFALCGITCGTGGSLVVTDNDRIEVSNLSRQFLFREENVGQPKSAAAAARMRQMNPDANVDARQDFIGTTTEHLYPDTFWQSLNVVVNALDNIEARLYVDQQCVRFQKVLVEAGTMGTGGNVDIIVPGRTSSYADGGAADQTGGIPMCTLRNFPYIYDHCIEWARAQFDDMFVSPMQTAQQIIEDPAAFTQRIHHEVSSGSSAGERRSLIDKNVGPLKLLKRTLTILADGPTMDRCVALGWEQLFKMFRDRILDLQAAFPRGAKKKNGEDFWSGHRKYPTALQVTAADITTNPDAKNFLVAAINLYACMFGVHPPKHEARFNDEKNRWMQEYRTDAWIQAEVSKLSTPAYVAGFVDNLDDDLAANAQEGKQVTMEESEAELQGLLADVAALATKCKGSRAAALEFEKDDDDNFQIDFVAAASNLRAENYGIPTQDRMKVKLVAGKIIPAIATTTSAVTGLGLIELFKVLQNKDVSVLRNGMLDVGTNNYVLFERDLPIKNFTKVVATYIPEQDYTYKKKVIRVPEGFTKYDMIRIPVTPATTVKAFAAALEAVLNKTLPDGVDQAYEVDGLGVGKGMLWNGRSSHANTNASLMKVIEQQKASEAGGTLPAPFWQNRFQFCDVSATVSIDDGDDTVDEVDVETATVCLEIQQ

[3] = target: Sialic acid-binding Ig-like lectin 9 (Homo sapiens) (UniProt Q9Y336); experiment: Hs-Siglec9 ALPHAscreen SOP 20170721; conditions: 10 µM
Trypanosoma cruzi = experiment: Trypanosoma cruzi phosphomannomutase and mannose-1-phosphate guanylyltransferase assay; assay type: functional; conditions: 10 µM
[4] = target: T2, Arginase-2, mitochondrial (Homo sapiens) (UniProt P78540); experiment: in vitro enzyme assay to detect the production of urea directly proportional to the activity of Arginase II; assay type: functional; conditions: 33.3 µM; further: in the data most compounds retested in dose-response had high values
T2 sequence (whole entry): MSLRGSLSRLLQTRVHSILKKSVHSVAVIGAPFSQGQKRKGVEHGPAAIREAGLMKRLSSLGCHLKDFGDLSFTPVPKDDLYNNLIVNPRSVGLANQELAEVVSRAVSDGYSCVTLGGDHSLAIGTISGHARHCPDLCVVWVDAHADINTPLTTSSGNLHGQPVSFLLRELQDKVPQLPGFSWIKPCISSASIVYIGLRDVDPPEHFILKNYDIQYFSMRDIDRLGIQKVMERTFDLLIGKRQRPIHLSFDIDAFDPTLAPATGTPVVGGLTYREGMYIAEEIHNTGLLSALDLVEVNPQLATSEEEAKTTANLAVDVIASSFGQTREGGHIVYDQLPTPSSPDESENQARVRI

[5] = target: T3, Proteasome subunit beta (Trypanosoma cruzi) (UniProt O96673); experiment: Trypanosoma cruzi proteasome chymotrypsin-like activity (TcProtChymo) assay.; further: in the data most compounds retested in dose-response had high values; assay type: functional; conditions: 9.37 µM
T3 sequence (whole entry): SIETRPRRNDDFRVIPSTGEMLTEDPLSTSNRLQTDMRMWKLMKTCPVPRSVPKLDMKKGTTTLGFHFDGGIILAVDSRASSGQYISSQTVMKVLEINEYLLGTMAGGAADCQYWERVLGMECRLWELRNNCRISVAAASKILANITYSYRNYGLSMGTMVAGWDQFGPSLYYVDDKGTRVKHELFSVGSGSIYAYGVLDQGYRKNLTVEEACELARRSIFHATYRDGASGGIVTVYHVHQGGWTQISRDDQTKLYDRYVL

Homo sapiens = species on record: Homo sapiens; experiment: To identify inhibition of the IFN signalling (Jak-Stat) pathway via expression of an eGFP reporter gene under the control of an IFN-stimulated response element (ISRE) containing MxA promoter.; assay type: functional; conditions: 30 µM
[6] = target: T4, Tyrosyl-tRNA synthetase, putative (Trypanosoma cruzi (strain CL Brener)) (UniProt Q4DSP6); experiment: Trypanosoma cruzi tyrosyl tRNA synthetase (TcYRS) _High Tyrosine SOP; assay type: functional; conditions: 30 µM; further: in the data most compounds retested in dose-response had high values
T4 sequence (whole entry): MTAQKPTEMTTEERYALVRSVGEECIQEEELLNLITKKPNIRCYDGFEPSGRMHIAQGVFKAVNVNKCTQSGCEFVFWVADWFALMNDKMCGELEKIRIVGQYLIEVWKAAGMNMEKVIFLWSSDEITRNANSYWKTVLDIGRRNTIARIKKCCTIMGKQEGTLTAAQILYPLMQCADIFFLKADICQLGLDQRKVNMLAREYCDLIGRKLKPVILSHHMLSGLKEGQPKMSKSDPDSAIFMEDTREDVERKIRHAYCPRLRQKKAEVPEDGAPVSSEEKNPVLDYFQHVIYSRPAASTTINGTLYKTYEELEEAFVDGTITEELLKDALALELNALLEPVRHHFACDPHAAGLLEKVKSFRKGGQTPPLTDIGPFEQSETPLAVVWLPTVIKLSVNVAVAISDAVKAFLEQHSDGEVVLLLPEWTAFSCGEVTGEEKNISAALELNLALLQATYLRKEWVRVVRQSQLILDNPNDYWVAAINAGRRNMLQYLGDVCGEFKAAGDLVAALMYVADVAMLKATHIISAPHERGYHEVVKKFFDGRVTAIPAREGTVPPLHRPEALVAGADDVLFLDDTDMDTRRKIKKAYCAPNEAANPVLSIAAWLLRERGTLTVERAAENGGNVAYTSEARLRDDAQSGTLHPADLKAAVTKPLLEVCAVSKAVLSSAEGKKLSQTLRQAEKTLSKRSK

[7] = target: T4, Tyrosyl-tRNA synthetase, putative (Trypanosoma cruzi (strain CL Brener)); experiment: Trypanosoma cruzi tyrosyl tRNA synthetase (TcYRS) SOP; assay type: functional; conditions: 30 µM
[8] = target: Chromo domain-containing protein 1 (Saccharomyces cerevisiae (strain ATCC 204508 / S288c) (Baker's yeast)) (UniProt P32657); experiment: ScCHD-1 Enzyme Inhibition Assay; assay type: functional; conditions: 30 µM; further: in the data most compounds retested in dose-response had high values
Chain of Chromo domain-containing protein 1 (Saccharomyces cerevisiae (strain ATCC 204508 / S288c) (Baker's yeast)) (P32657 whole entry, the tested form may be a part): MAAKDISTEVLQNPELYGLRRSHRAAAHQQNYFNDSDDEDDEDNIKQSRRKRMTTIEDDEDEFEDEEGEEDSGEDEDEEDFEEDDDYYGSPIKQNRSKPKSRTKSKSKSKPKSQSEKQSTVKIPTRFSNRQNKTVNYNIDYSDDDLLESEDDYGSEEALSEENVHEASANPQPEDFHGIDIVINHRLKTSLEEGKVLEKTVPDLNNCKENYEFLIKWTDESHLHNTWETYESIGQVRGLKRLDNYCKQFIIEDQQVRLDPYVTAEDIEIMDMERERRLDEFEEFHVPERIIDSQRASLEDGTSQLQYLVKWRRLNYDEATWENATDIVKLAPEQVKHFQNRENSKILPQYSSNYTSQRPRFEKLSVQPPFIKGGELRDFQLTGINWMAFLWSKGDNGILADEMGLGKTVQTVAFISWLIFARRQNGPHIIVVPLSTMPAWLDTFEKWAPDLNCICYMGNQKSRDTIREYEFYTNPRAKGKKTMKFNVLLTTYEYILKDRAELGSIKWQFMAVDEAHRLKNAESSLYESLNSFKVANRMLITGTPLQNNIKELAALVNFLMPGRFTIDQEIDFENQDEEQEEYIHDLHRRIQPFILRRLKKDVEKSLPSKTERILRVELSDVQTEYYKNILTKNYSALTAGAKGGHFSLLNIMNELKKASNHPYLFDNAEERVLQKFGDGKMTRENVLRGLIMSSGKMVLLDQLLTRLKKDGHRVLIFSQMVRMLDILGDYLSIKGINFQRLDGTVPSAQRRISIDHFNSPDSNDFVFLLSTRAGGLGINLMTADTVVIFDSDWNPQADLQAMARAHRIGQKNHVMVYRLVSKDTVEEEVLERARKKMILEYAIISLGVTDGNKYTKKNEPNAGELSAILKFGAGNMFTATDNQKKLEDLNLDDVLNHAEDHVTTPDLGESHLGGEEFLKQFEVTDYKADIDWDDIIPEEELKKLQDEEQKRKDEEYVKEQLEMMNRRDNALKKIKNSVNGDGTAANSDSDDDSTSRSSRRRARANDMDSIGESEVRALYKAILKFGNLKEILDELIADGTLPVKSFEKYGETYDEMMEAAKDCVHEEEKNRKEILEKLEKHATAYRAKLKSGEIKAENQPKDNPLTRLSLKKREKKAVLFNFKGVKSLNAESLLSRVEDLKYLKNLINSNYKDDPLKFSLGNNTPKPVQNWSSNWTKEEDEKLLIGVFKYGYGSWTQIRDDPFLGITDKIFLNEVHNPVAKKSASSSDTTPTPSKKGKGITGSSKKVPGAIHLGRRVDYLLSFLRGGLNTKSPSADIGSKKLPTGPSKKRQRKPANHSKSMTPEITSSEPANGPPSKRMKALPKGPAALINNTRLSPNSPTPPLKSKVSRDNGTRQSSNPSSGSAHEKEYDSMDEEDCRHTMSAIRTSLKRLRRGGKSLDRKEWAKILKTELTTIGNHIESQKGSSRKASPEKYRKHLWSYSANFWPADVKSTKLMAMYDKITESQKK

Chain of Sialic acid-binding Ig-like lectin 9 (Homo sapiens) (Q9Y336 whole entry): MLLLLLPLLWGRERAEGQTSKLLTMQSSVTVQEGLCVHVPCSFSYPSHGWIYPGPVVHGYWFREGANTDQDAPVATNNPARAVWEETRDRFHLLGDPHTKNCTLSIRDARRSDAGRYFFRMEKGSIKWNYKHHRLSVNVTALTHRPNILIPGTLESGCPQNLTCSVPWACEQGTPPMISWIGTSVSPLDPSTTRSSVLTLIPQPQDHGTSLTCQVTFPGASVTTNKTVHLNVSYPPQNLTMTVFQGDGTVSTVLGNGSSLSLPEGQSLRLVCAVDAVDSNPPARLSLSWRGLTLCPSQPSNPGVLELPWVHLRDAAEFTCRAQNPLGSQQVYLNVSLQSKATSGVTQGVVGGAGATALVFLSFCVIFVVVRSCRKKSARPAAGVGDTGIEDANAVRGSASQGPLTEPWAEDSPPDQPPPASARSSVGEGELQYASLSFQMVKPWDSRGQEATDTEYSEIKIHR
Chain of Protein translocase subunit SecA (Escherichia coli (strain K12)) (P10408 whole entry): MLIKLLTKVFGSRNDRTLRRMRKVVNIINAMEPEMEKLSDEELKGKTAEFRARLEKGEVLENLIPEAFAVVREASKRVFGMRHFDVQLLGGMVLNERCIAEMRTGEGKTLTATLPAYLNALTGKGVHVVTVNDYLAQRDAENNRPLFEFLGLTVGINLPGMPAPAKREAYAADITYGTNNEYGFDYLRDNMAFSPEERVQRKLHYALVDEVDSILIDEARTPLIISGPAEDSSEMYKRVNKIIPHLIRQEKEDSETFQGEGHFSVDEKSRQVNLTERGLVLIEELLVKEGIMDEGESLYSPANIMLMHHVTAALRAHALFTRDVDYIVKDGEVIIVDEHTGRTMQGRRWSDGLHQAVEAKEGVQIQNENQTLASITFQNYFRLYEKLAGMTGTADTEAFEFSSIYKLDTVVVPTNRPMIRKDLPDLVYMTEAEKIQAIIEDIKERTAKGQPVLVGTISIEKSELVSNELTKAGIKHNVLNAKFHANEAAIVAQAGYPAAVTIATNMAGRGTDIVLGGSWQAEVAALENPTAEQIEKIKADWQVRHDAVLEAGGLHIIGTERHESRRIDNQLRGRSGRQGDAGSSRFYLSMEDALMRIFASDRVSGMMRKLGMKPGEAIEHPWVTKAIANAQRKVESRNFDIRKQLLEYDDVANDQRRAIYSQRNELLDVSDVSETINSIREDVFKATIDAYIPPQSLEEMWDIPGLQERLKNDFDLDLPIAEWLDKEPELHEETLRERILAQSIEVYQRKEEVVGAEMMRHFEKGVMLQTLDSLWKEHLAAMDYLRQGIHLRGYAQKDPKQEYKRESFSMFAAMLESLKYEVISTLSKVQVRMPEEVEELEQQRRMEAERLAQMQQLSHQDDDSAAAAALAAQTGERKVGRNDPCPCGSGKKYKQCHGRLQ

Structure (SMILES) | Percent Effect [1] | Percent Effect [2] | Percent Effect [3] | Percent Effect (Trypanosoma cruzi) | Percent Effect [4] | Percent Effect [5] | Percent Effect (Homo sapiens) | Percent Effect [6] | Percent Effect [7] | Percent Effect [8]
CCn1cc(CN2CCCC(c3[nH]ncc3S(C)(=O)=O)C2)cn1 (stereo not given) | -3.37% | 14.7% | 8.19% | 2.56% | -0.885% | 7.55% | -4.1% | 4.23% | 15% | -23.9%
Cc1ccccc1CC(=O)N(C)C1CCCC1 | -3.46% | 13.3% | -5.48% | -4.62% | 3.1% | 16.2% | 17% | 3.68% | 7.69% | -11.3%
NC(=O)C1(CCCc2cccnc2)CCCN(c2ncccn2)C1 (stereo not given) | -2.51% | 4% | 3.57% | -3.16% | 0.885% | 3.61% | 8.71% | 4.23% | 5% | -13%
Nc1nccc(-c2c[nH]nc2C2CCCCC2)n1 | 1.44% | 10.7% | -1.99% | -6.83% | 3.1% | 17.9% | 99.6% | 1.58% | 0% | -6.8%
Cc1ccc(-c2cc(CN3CCOC(Cn4cncn4)C3)on2)cc1 (stereo not given) | -2.91% | 5.2% | 4.78% | -0.56% | -1.43% | 1.4% | 12.8% | 10.8% | 18.8% | -5.72%
Cc1nn(C)c(N(C)C)c1CNCCNS(C)(=O)=O | -1.65% | 10.3% | -0.784% | 5.54% | 5.74% | 9.3% | -6.32% | 7.18% | 20.5% | -2.87%
CC(C)N1CCCC2(CCN(C(=O)CCCn3cncn3)C2)C1=O (stereo not given) | -5.4% | 5.41% | 6.04% | 7.27% | -1.75% | 15.1% | 19.6% | 7.98% | 12.2% | -6.32%
O=C(c1cnco1)N1CCCC(Cc2nccs2)C1 (stereo not given) | -3.28% | 14.7% | 5.58% | 0.395% | 4.87% | 19.1% | -17.7% | 7.41% | 15% | -20.4%
O=c1cc(Cn2cncn2)nc2n1CCCN(CC1CC1)C2 | -4.98% | 11.7% | -1.33% | 1.27% | -1.22% | 9.09% | -6.93% | 3.68% | 5.13% | -4.01%
O=C(c1ccnnc1)N1C[C@@H](OCC2CCOCC2)[C@H]2OCCC[C@H]21 | -4.07% | 1.3% | 6.81% | 5.55% | 14.6% | 0.618% | -6.79% | 0.526% | 7.69% | 96%
CCc1nccn1-c1cncc(C2CCCN2Cc2cccnc2)n1 (stereo not given) | -0.52% | 9.33% | 4.5% | 1.38% | 0.443% | 13.3% | -9.84% | 6.35% | 20% | -22.2%
Clc1ccccc1-c1nc(CNC2CCc3ncnn3C2)cs1 (stereo not given) | -0.994% | -12.8% | -3.7% | 4.6% | 0.41% | -0.427% | -12% | 2.39% | 1.21% | 6.45%

From ChEMBL document CHEMBL3988442, “University of Dundee, Small-Polar-MMV Screening Library” (2021)
